Potency, activation and activity change, negative = inhibition data for 38 compounds are collected here from PubChem BioAssay (NCATS).

Records with an inconclusive call do not appear. Values without a mark were called inactive. Calls of active or inactive are those of the source. The call rests on the fitted dose curve; in most records, active means well fitted curve in the direction sought with a large enough effect; inconclusive means small, poorly fitted or top-dose-only effect, or another doubt; inactive means no such curve, though single readings can be large; an effect the other way counts as inactive or inconclusive.

Assay [1] addresses Rap guanine nucleotide exchange factor 3 (Homo sapiens) (UniProt O95398). Put plainly: Confirmatory qHTS for antagonist of cAMP-regulated guanine nucleotide exchange factor 3 (EPAC1) (AID 1645880). Further: nearly all actives have a fitted effect of over 55% in size. Further: potency means the concentration at half of the fitted maximal effect. A digest of the protocol:
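Released BODIPY-GDP fluoresces less than Rap1-bound BODIPY-GDP; the signal is followed at 480/540 nm at 5-min intervals over 30 min, after 5 min at room temperature. Reactions contain 100 nM EPAC1, 250 nM RAP1B-BODIPY-GDP and 50 uM GDP; results are normalized to ATA and DMSO.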
On the technique in general: In qHTS, concentration-response curves come from the screen itself.

Assay [2] has the same target. Put plainly: Confirmatory qHTS for agonist of cAMP-regulated guanine nucleotide exchange factor 3 (EPAC1) (AID 1645881).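 Further: EPAC1 catalysed release of BODIPY-GDP from Rap1B seen as fluorescence loss; 100% = effect of cAMP agonist control; nearly all actives have a fitted effect of over 75% in size.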
In assay [3] the target is Rap guanine nucleotide exchange factor 4 (Homo sapiens) (UniProt Q8WZA2). As to the kind of experiment: Confirmatory qHTS for agonist of cAMP-regulated guanine nucleotide exchange factor 4 (EPAC2) (AID 1645884).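 Further: nucleotide exchange releases bodipy-GDP from Rap1 and this lowers its fluorescence; on the % scale 0 is the no-effect control and ±100 the full control effect; nearly all actives have a fitted effect of over 65% in size.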
For assay [4] the target is unchanged. As to the kind of experiment: Confirmatory qHTS for antagonist of cAMP-regulated guanine nucleotide exchange factor 4 (EPAC2) (AID 1645885). Further: nearly all actives have a fitted effect of over 25% in size. Further: potency means the concentration at half of the fitted maximal effect. On activity change, negative = inhibition: on the % scale 0 is the no-effect control and ±100 the full control effect.
Assay [5] concerns the target Rap guanine nucleotide exchange factor 3 (Homo sapiens) (UniProt O95398). Put plainly: Counterscreen qHTS for antagonist of cAMP-regulated guanine nucleotide exchange factor 3 (EPAC1) (AID 1645888). Further: % of control where 0% means no effect. The essentials:
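Rap1B–BODIPY-GDP (250 nM) with 50 uM GDP; compounds pin-transferred to 9.74 nM–152 uM final (activator) or from 7.32 nM upwards (inhibitor). Fluorescence Ex/Em 480/540 nm read at 5 and 30 min, then after adding cAMP or buffer, at room temperature.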

Chain of Rap guanine nucleotide exchange factor 4 (Homo sapiens) (Q8WZA2 whole entry, looked up): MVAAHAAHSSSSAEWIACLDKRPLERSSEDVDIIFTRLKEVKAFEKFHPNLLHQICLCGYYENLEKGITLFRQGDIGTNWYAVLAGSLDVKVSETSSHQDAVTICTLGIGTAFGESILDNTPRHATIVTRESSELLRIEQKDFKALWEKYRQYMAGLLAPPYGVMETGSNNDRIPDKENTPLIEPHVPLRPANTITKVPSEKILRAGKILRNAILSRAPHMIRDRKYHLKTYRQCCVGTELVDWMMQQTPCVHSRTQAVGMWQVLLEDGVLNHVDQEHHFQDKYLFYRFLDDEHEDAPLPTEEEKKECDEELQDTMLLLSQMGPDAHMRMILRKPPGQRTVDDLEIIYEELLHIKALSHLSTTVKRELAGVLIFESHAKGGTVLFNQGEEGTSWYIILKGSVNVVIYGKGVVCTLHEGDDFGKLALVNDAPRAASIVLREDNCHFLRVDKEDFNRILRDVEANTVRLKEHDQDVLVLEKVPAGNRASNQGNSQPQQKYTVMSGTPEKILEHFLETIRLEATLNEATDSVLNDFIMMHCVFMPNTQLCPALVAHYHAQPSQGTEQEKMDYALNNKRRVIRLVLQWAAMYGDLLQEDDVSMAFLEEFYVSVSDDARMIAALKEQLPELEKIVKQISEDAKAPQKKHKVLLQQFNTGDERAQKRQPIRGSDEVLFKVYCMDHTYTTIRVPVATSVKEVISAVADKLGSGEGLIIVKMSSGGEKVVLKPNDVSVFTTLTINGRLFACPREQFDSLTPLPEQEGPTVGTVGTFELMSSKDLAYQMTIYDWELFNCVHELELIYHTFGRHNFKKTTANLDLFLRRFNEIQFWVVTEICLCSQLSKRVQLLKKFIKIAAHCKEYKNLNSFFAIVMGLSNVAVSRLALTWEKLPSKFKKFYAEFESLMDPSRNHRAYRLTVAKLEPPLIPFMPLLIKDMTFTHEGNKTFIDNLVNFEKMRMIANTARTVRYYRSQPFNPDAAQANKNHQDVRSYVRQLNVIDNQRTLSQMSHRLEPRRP
Chain of Rap guanine nucleotide exchange factor 3 (Homo sapiens) (O95398 whole entry, looked up): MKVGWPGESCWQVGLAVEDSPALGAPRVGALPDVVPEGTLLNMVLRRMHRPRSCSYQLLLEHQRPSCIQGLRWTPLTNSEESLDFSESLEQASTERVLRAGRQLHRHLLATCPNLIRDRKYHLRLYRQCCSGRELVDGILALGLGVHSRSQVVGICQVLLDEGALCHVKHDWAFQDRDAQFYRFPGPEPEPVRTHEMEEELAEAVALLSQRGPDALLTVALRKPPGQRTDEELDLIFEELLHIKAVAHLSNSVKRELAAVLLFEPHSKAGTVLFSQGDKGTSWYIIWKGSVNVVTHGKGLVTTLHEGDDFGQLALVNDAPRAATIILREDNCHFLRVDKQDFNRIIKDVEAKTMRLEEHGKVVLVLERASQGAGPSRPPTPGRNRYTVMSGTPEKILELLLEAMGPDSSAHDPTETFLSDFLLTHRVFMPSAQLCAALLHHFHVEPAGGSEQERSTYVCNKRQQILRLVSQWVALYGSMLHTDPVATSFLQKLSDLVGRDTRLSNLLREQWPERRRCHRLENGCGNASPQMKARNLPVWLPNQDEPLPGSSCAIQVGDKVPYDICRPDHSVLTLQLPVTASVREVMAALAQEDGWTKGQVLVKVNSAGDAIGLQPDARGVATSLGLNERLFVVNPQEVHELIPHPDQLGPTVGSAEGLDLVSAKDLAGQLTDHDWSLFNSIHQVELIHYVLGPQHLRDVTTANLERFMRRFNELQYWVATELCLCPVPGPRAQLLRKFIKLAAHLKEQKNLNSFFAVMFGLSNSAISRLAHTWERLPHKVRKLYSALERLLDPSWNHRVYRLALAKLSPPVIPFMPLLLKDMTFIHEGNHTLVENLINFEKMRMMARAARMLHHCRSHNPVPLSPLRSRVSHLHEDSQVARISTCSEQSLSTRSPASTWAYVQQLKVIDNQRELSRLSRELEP

As to `COc1cc(NS(=O)(=O)c2ccc(NC(=O)/C(=C/c3ccccc3Cl)NC(=O)c3ccccc3)cc2)nc(OC)n1`, the Potency in assay [1] was 84.9 µM (active). In addition, the Potency result in assay [2], in assay [3], in assay [4] and in assay [5] was “inactive” in each case.

As for `NC(=O)c1cc2ccccc2o/c1=N\NC(=O)c1ccncc1`, the Potency entry in assay [1], in assay [2] and in assay [4] was “inactive” in each case. For the same compound, the activation in assay [3] was 1.92% [at 17.1 µM, percent relative to cAMP agonist control]. Further, the activity change, negative = inhibition in assay [5] is -2.29% [at 30.8 µM].

`Cc1cc(NC(=O)CSc2sc3c(O)cc(=O)[nH]c3c2C#N)ccc1Br`: in assay [1], the Potency is 42.6 µM (active). For the same compound, the Potency entry in assay [2], in assay [3], in assay [4] and in assay [5] was “inactive” throughout.

On to `Cc1c(C(=O)OCC(=O)N2CCCC2=O)oc2ccccc12`, for which the Potency entry in assay [1], in assay [2], in assay [3], in assay [4] and in assay [5] was “inactive” in each case.

As for `Oc1ccc(C2=Nn3c(nnc3-c3ccco3)SC2)cc1O`, the Potency in assay [1] is 16.9 µM (active). Further, the Potency entry in assay [2], in assay [3], in assay [4] and in assay [5] was “inactive” throughout.

On to `COc1ccc(/C=N/Nc2ccc(C(=O)O)cc2)cc1Br`, for which the Potency entry in assay [1], in assay [2], in assay [3], in assay [4] and in assay [5] was “inactive” each time.

For the compound `CN1\C(=C/C=C/C=C/C=[N+](C)C)C(C)(C)c2ccccc21`, in assay [1], the Potency is 39.8 µM (active). The Potency entry in assay [2] and in assay [4] was “inactive” each time. Besides, in assay [3], the activation was 2.26% [at 17.1 µM, percent relative to cAMP agonist control]. Moreover, in assay [5], the activity change, negative = inhibition is 43.3% [at 30.8 µM].

Regarding `COc1ccccc1N1CCN(c2ncnc3onc(-c4ccc(F)cc4)c23)CC1`, the Potency result in assay [1], in assay [2], in assay [3], in assay [4] and in assay [5] was “inactive” each time.

With `Cc1ccc(C(=O)c2coc3ccc(O)c(Cl)c23)cc1`, the Potency result in assay [1], in assay [2], in assay [3] and in assay [5] was “inactive” each time. Moreover, the Potency in assay [4] is 84.9 µM (active).

Take `Oc1ccc(N=Cc2c(O)ccc3ccccc23)cc1`: the Potency entry in assay [1], in assay [2] and in assay [4] was “inactive” each time. The activation in assay [3] is 11.7% [at 17.1 µM, percent relative to cAMP agonist control]. In addition, in assay [5], the activity change, negative = inhibition was -17% [at 30.8 µM].

Take `CCCn1c(CN2CCN(C(=O)c3ccco3)CC2)nc2c1c(=O)n(C)c(=O)n2C`: the Potency entry in assay [1], in assay [2], in assay [3] and in assay [5] was “inactive” throughout. In addition, the Potency in assay [4] is 10.7 µM (active).

For the compound `COc1ccc(Cl)cc1N(C)C(=O)Cc1noc2ccc(C)cc12`, the Potency entry in assay [1], in assay [2], in assay [3], in assay [4] and in assay [5] was “inactive” in each case.

Consider `CC(=O)c1sc(NC(=O)c2c(F)cccc2F)nc1C`, for which the Potency result in assay [1], in assay [2], in assay [3], in assay [4] and in assay [5] was “inactive” throughout.

With `CCN(CC)CCn1c2c(c(SCC(=O)Nc3nc4ccccc4s3)nc1=O)CCCC2`, the Potency result in assay [1], in assay [2], in assay [3], in assay [4] and in assay [5] was “inactive” throughout.

For `O=C(COC(=O)CNC(=O)c1ccc(Cl)cc1Cl)NCc1ccco1`, the Potency entry in assay [1], in assay [2] and in assay [4] was “inactive” throughout. Moreover, the activation in assay [3] was 5.36% [at 17.1 µM, percent relative to cAMP agonist control]. Also, the activity change, negative = inhibition in assay [5] was 9.24% [at 30.8 µM].

`CSc1nc(N2CCOCC2)c2c3c(sc2n1)CCC3`: the Potency result in assay [1], in assay [2], in assay [3], in assay [4] and in assay [5] was “inactive” throughout.

In the case of `COc1ccc(/C=N/NC(=O)c2cccnc2)cc1CN1CCCc2ccccc21`, the Potency entry in assay [1], in assay [2], in assay [3], in assay [4] and in assay [5] was “inactive” each time.

As for `Cc1ccc2nc(N3C(=O)C(O)=C(C(=O)c4ccc(C)o4)C3c3cccc(O)c3)sc2c1` (stereo not given), the Potency in assay [1] was 37.9 µM (active). The Potency entry in assay [2], in assay [3], in assay [4] and in assay [5] was “inactive” in each case.

As to `CN1CCN(CCC(=O)Nc2ccc(Cl)cc2)CC1`, the Potency result in assay [1], in assay [2], in assay [3], in assay [4] and in assay [5] was “inactive” each time.

Turning to `CCCCN(CCCC)S(=O)(=O)c1ccc(C(=O)Nc2sc3c(c2C(N)=O)CCN(CC)C3)cc1`, the Potency entry in assay [1], in assay [2], in assay [3], in assay [4] and in assay [5] was “inactive” in each case.

`COc1cc(/C=C2/C(=O)NN(c3ccc(Cl)cc3)C2=O)ccc1OC(=O)c1ccco1`: the Potency in assay [1] was 47.8 µM (active). The Potency result in assay [2], in assay [3], in assay [4] and in assay [5] was “inactive” throughout.

As for `CCOC(=O)C1=C(C)Nc2nnnn2C1c1ccc(OC)c(Br)c1` (stereo not given), the Potency result in assay [1], in assay [2] and in assay [4] was “inactive” in each case. Besides, the activation in assay [3] was 8.47% [at 17.1 µM, percent relative to cAMP agonist control]. The activity change, negative = inhibition in assay [5] is 1.39% [at 30.8 µM].

With `Cc1nc(SCC(=O)N2CCCCCC2)[nH]c(=O)c1C`, the Potency result in assay [1], in assay [2], in assay [3], in assay [4] and in assay [5] was “inactive” throughout.

For `CCc1ccc2c(c1)C(NC(C)=O)C(=O)N2CCN1CCOCC1` (stereo not given), in assay [1], the Potency is 19 µM (active). For the same compound, the Potency entry in assay [2], in assay [3], in assay [4] and in assay [5] was “inactive” each time.

`CC(=O)c1ccc(NC(=O)CSc2nc(Nc3ccccc3)nc(N3CCOCC3)n2)cc1`: the Potency result in assay [1], in assay [2], in assay [3], in assay [4] and in assay [5] was “inactive” each time.

As for `Cc1cc(C)c(S(=O)(=O)N2CCCCC2CCNC(=O)C(=O)NCC2CCCO2)c(C)c1` (stereo not given), the Potency result in assay [1], in assay [2] and in assay [4] was “inactive” in each case. Besides, the activation in assay [3] was 2.27% [at 17.1 µM, percent relative to cAMP agonist control]. Besides, in assay [5], the activity change, negative = inhibition was 6.58% [at 30.8 µM].

Turning to `COc1ccc(C(=O)Nc2ccc(-c3cc4ccccc4oc3=O)c(C)c2)cc1OC`, the Potency entry in assay [1], in assay [2], in assay [3], in assay [4] and in assay [5] was “inactive” each time.

Regarding `Cn1cc(CNCc2cn(C)nc2-c2ccc(C3CCCCC3)cc2)cn1`, the Potency result in assay [1], in assay [2], in assay [3], in assay [4] and in assay [5] was “inactive” in each case.

As for `CCOc1ccc(N2CC(c3nc4ccccc4n3Cc3cccc(Cl)c3)CC2=O)cc1` (stereo not given), the Potency entry in assay [1], in assay [2], in assay [3], in assay [4] and in assay [5] was “inactive” throughout.

As for `Cn1cccc1C(=O)NC(=O)COC(=O)c1cc(S(=O)(=O)N2CCCCC2)ccc1Cl`, the Potency entry in assay [1], in assay [2], in assay [3], in assay [4] and in assay [5] was “inactive” each time.

Take `CC(C)c1ccc(C2NC(=O)c3c(sc4c3CCN(C)C4)N2)cc1` (stereo not given): the Potency result in assay [1], in assay [2], in assay [3], in assay [4] and in assay [5] was “inactive” throughout.

In the case of `CCOC(=O)C1=C(N)OC2=C(C(=O)CC(C)(C)C2)C1c1ccc(CC)s1` (stereo not given), the Potency entry in assay [1], in assay [2], in assay [3], in assay [4] and in assay [5] was “inactive” throughout.

With `Cc1ccc(-c2cn3c(n2)sc2cc(C(=O)NCCC4=CCCCC4)ccc23)c(C)c1`, the Potency entry in assay [1], in assay [2], in assay [3], in assay [4] and in assay [5] was “inactive” in each case.

As for `COc1ccc(-c2cc(OC(=O)c3ccc(Cl)cc3)c3c(C)oc(C)c3c(=O)c2)cc1`, the Potency in assay [1] was 75.7 µM (active). Also, the Potency entry in assay [2], in assay [3], in assay [4] and in assay [5] was “inactive” each time.

Turning to `CCc1noc(C)c1C(=O)N1CCCSC1=Nc1ccccc1C(C)C`, the Potency result in assay [1], in assay [2], in assay [3], in assay [4] and in assay [5] was “inactive” each time.

Regarding `Cc1ccc(S(=O)(=O)CC(=O)N(CCCN(C)C)c2nc3ccc(C)cc3s2)cc1`, the Potency entry in assay [1], in assay [2], in assay [3], in assay [4] and in assay [5] was “inactive” each time.

`S=C(Nc1ccccc1)Nc1ccccn1`: the Potency result in assay [1], in assay [2] and in assay [4] was “inactive” throughout. In addition, in assay [3], the activation was 9.11% [at 17.1 µM, percent relative to cAMP agonist control]. Also, the activity change, negative = inhibition in assay [5] was 9.21% [at 30.8 µM].

`COc1ccc(-c2oc3c4c2C(=O)OCCOC4CCC3)cc1` (stereo not given): the Potency entry in assay [1], in assay [2], in assay [3], in assay [4] and in assay [5] was “inactive” throughout.
